SW480 rereplic: induces DNA re-replication in SW480 colon adenocarcinoma cells; SW480 DNA re-replication, Hoechst DNA content imaging, 48 h; Potency, µM (titrated, usually from 46.1 µM), most hits filed as activators; 340,000 tested, 1.8% active; AID 624297; also: nearly all actives have a fitted effect of over 55% in size
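Cells (250 per well) received 23 nL compound or DMSO by pin tool and were kept 48 hr at 37 C, 5% CO2. Nuclei were then stained with Hoechst for 40 min and scanned for DNA content.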
KB-V1 cytotox: kills drug-selected multidrug resistant KB-V1 cells | AID 1347076 | 400,000 tested, 3.4% active | Potency, µM (top dose mostly 46.1 µM), usual class: cytotoxic | KB-V1 MDR cells viability, CellTiter-Glo, 72 h; also: nearly all actives have a fitted effect of over 60% in size
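qHTS viability screen in drug-selected KB-V1 MDR cells: 72 h compound treatment at 37 degrees C, ATP luminescence end point.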
MCF10A rereplic: induces DNA re-replication in MCF 10a normal breast cells. Potency, µM (highest dose often 46.1 µM), actives largely listed as activators. AID 624296. MCF 10A DNA re-replication, Hoechst nuclear intensity, 48 h. 350,000 tested, 2.9% active; also: nearly all actives have a fitted effect of over 50% in size
KB-3-1 cytotox: kills parental KB-3-1 adenocarcinoma cells. AID 1347075. 400,000 tested, 1.4% active. Potency, µM (highest dose often 46.1 µM), actives largely listed as cytotoxic. KB-3-1 viability, CellTiter-Glo ATP luminescence, 72 h; also: nearly all actives have a fitted effect of over 60% in size
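Using CellTiter-Glo luminescence, growth of non-resistant KB-3-1 adenocarcinoma cells is assessed 72 h after pin-tool compound addition at 37 °C. Normalized responses across the concentration series yield fitted curves.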
PINK1 modulator: PINK1 expression modulation; PINK1 immunofluorescence, high-content cytometry, 24 h; Potency, µM (series often up to 76.6 µM), usual class: activators; 410,000 tested, 0.2% active; AID 624263; active = well fitted activation curve with a large enough effect; inconclusive = small, poorly fitted or top-dose-only effect; cell line not stated here; also: nearly all actives have a fitted effect of over 65% in size
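A stable cell line was treated with compounds at 5 concentrations for 24 hours, with CCCP as control. PINK1 levels and mitochondrial localization were measured by immunofluorescence with mitochondrial, cell and nuclear markers after fixation, read by laser-scanning cytometry.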
Hits are given with their value; n = inactive; u = inconclusive; x = not tested or not shown; ! = not confirmed by another sample. Sampled rows, rich in hits. Any-hit rate of the full collection: about 6.7%. Unless noted, calls follow the shape of the dose curve; as a rule, active = well fitted curve in the direction sought with a large enough effect; inconclusive = small, poorly fitted or top-dose-only effect, or another doubt; inactive = no such curve, though single readings can be large; an effect the other way counts as inactive or inconclusive.

SMILES | SW480 rereplic | KB-V1 cytotox | MCF10A rereplic | KB-3-1 cytotox | PINK1 modulator
CSc1cc(-c2ccc(Cl)cc2)n(Cc2ccccc2)c(=O)c1C#N | n | n | n | 16.4µM | n
COCCN(C(=O)COC(=O)c1ccccc1Oc1ccccc1)c1c(N)n(Cc2ccccc2)c(=O)[nH]c1=O | 20.6µM | n | n | u | n
O=C(Nc1ccc(Oc2ccc(NC(=O)Nc3ccccc3Cl)cc2)cc1)Nc1ccccc1Cl | 11.6µM | n | u | u | n
COc1ccc(COC(=O)c2cc([N+](=O)[O-])ccc2N2CCOCC2)cc1F | u | 0.073µM | n | 0.13µM | n
c1ccc(Cn2c(CNc3nc4ccccc4n3CCN3CCCCC3)nc3ccccc32)cc1 | u | u | u | n | n
COC(=O)c1ccc(C)c(NC(=O)c2ccc(CN3CCc4ccccc4C3)cc2)c1 | n | n | n | n | n
COc1ccc(-c2csc3nc(-c4ccccc4OC)oc(=O)c23)cc1 | 16.4µM | n | 20.6µM | n | n
O=C1CC(N(CCc2ccccc2)C(=S)Nc2ccccc2)C(=O)N1c1ccccc1 (configuration not stated) | u | 16.4µM | u | n | 25.1µM
O=C(/C=C\c1ccc2c(c1)OCO2)NC1CC(=O)N(c2cccc(F)c2)C1 (configuration not stated) | x | x | x | x | n
COc1ccc(NC(=O)N2CC[C@@]3(CCCN(C(=O)c4cnccn4)C3)C2)cc1 | x | x | x | x | n
S=C(Nc1ccccc1Cl)N1CCN(c2ccccn2)CC1 | n | n | n | n | n
Cn1c(=O)oc2cc(S(=O)(=O)N3CCC(C(=O)N4CCN(c5ccc(Cl)cc5)CC4)CC3)ccc21 | x | n | x | u | n
COc1ccc(NC(=S)NC(NC(=O)/C=C/c2ccccc2)C(Cl)(Cl)Cl)cc1 (configuration not stated) | n | n | u | u | n
Cc1ccc(/C=N/n2c(COc3ccccc3)n[nH]c2=S)cc1 | n | u | n | n | n
CC1(C)CCN2CCC(C)(C)c3c(O)ccc1c32 | u | n | 13µM | u | u
COc1cccc(CNCC(O)(c2ccc(Cl)cc2)c2ccc(Cl)cc2)c1 | u | 14.6µM | u | u | u
O=C(/C=C/Nc1cccc(O)c1)c1ccccc1 | n | n | u | n | x
Cc1ccc(NC(=O)c2cnn3c2NC(=C2CC2)C=C3C(F)F)cc1C | x | u | x | u | n
C/C(=N\NC(=O)c1c(Cl)c(C)nn1C)c1ccc(NC(=O)COc2ccc(Cl)cc2C)cc1 | n | n | 21µM | n | n
COc1ccc(OC)c(NC(=O)CC2SC(=Nc3ccc(F)cc3)N(CCC3=CCCCC3)C2=O)c1 (configuration not stated) | n | u | u | n | n
N#Cc1ccc(/C=C/C(=O)c2cccnc2)cc1 | n | u | 7.31µM | n | n
Cc1cccc(NC(=S)NNC(=O)c2csc3c2CCC(C)C3)c1 (configuration not stated) | n | 23µM | u | n | n
COc1ccc([C@H]2C[C@H](O)[C@@H](n3cc(-c4ccc(F)cc4)nn3)CN2CC2CCCCC2)cc1 | x | u | x | u | n
O=C(CSc1nc(Nc2ccccc2)nc(N2CCOCC2)n1)Nc1cccc([N+](=O)[O-])c1 | n | u | n | n | n
CC1(C)c2[nH]c3ccccc3c2C[C@H]2C(=O)N(Cc3cccc(F)c3)C(=O)N21 | u | n | u | u | n
SMILES | SW480 rereplic | KB-V1 cytotox | MCF10A rereplic | KB-3-1 cytotox | PINK1 modulator
O=c1cc(NS(=O)(=O)c2ccccc2)nc(SCc2ccc(Cl)cc2)[nH]1 | n | 16.4µM | u | n | n
CC(C)c1ccc(N2C(=O)CSC23C(=O)N(Cc2cccc(F)c2)c2ccccc23)cc1 (configuration not stated) | x | 13µM | x | 21µM | n
O=C(CSc1nnc(-c2ccccc2O)n1Cc1ccccc1)NNC(=O)c1ccccc1O | x | n | n | u | n
COc1ccc(N(CC(=O)NC2CCCCC2)C(=O)c2ccc(C)s2)c(OC)c1 | n | u | n | n | n
CC(C)(C)C1CCC(OCC(O)CN2CCN(Cc3ccccc3)CC2)CC1 (configuration not stated) | 14.6µM | n | n | n | n
CCN(CC)CCCNc1ccc(-c2nnc(-c3ccc(OCC(C)C)cc3)o2)cn1 | 20.6µM | u | u | 20.6µM | n
O=C(Cc1cccs1)Nc1nnc(CCc2ccccc2)s1 | n | 18µM | n | n | n
COC(=O)c1ccccc1NC(=O)Cn1c(=O)n(-c2cccc(OC)c2)c(=O)c2c(C)c(C(=O)N(C)C)sc21 | x | x | x | x | n
C=CCN(c1ccccc1OC)S(=O)(=O)c1cccc(C(=O)OCC(=O)c2c[nH]c3ccccc23)c1 | u | 12µM | n | u | n
Cc1c(Cl)ccc2c1NC(=O)C21NC(CCC(N)=O)[C@H]2C(=O)N(c3ccc(Cl)cc3)C(=O)[C@H]21 (some centres not stated) | n | n | n | n | n
CCOc1c(Br)cc(C2C=C(C(=O)O)Nc3ncnn32)cc1OC (configuration not stated) | x | u | x | n | n
C/C(=N/NC(=O)C1CC1(c1ccccc1)c1ccccc1)c1ccco1 (configuration not stated) | n | n | n | n | n
CS(=O)CC(O)(c1ccc(F)cc1)C1CC1 (configuration not stated) | x | n | x | n | n
CC(C)c1nnc(-c2ccc(Cl)cc2)c(N(C)C)n1 | n | 20.6µM | n | n | n
CNS(=O)(=O)c1cccc(C(=O)OCc2cc(Cl)cc3c2OCOC3)c1 | n | 18.4µM | u | n | n
O=C(Nc1ncn[nH]1)c1ccc(Cl)c(S(=O)(=O)N2CCCCCC2)c1 | n | 20.6µM | n | n | n
CCSc1nnc2c(n1)OC(c1ccc(OC)cc1OC)N(C(C)=O)c1ccccc1-2 (configuration not stated) | x | u | x | n | n
CN(C)CCCNC(=O)C[C@H]1C[C@H](C(=O)N2CCCCC2)[C@@]2(C)c3[nH]c4cc(-c5ccco5)ccc4c3CCN2C1=O | 2.06µM | n | u | n | n
O=C(NCc1ccccn1)c1cn(-c2ccccc2)nc1-c1ccc(Cl)cc1 | n | 3.66µM | u | n | n
COc1cc(NCCCCC(C)N)c2nccc(C)c2c1 (configuration not stated) | x | u | x | 5.17µM | n
COC(=O)c1cc(C(=O)N2CCN(c3ncccn3)CC2)cc([N+](=O)[O-])c1 | n | u | n | n | n
Cc1c2ccccc2cc(Cc2ccccc2)[n+]1C | n | n | n | 14.6µM | n
CN1CCN(c2ncc3nc(CCc4ccccc4)c(=O)n(Cc4ccc(F)cc4)c3n2)CC1 | x | x | x | x | n
O=C(CN1C(=O)NC(c2ccc(F)cc2)C1=O)Nc1ccc2c(c1)OCCO2 (configuration not stated) | n | n | n | n | n
COCc1c(C(=O)N2CCN(c3ccccc3)CC2)cnn1-c1nccc(-c2ccco2)n1 | x | x | x | x | n
COc1cc(-c2cnc3c(NC=O)cc(-c4cccc(C(=O)NCCN(C)C)c4)cn23)cc(OC)c1OC | x | n | x | n | n
CC(C)Oc1cccc(-c2ccnc(N3CCC(C(N)=O)CC3)n2)c1 | x | n | x | n | x
Cc1cc2nc(-c3ccc(SCc4ccccn4)nc3)[nH]c2cc1C | u | 16.4µM | u | n | n
COC1C=CC=C(C)C(=O)NC2=CC(=O)C(N)=C(CC(C)CC(OC)C(O)C(C)C=C(C)C1OC(N)=O)C2=O (configuration not stated) | 0.231µM | n | n | n | n
CC(=O)c1ccc(S(=O)(=O)NCCC(=O)OCC(=O)N(Cc2ccccc2)C(C)(C)C)cc1 | n | 21µM | n | n | n
